Screens from PubChem.
RBX1-CUL1 inh: blocks human RBX1-Cullin-1 di-ubiquitin formation; P62877+Q13616; inhibition, % at 10 µM; in vitro K48 di-Ub FRET, acceptor:donor ratio, 45 min; 140,000 compounds, 0.6% hits; in the data active = inhibition above about 25%
A number is an active result. Shown is part of a subset that was picked to be rich in hits.

How did CCOc1cc(/C=C2\SC(=S)N(c3cccc(Cl)c3)C2=O)ccc1OCC(=O)O do in these assays?
RBX1-CUL1 inh: 33

Results for CC1(C)CC(=O)C(C2(O)C(=O)c3ccccc3C2=O)C(=O)C1 ?
RBX1-CUL1 inh: inactive

How did CCOc1ccc(/C=C2\SC(=Nc3ccc(F)cc3)NC2=O)cc1OC do in these assays?
RBX1-CUL1 inh: inactive

How did O=C(O)CCCC(=O)Nc1ccc(-c2nnc(-c3ccco3)o2)cc1 do in these assays?
RBX1-CUL1 inh: inactive

What do the screens show for `COc1ccccc1C(=O)N1N=C(C)CC1(O)C(F)(F)F` (configuration not stated)?
RBX1-CUL1 inh: inactive

Results for CCOC(=O)c1csc(CCNC(=O)C2CCN(c3nc(C)c4cc(C(C)C)ccc4n3)CC2)n1 ?
RBX1-CUL1 inh: inactive

How did O=C1CC2(CCCC2)Oc2c1sc1ccccc21 do in these assays?
RBX1-CUL1 inh: inactive

What do the screens show for `COc1cc(C=Nc2ccc3[nH]c(=O)[nH]c3c2)cc(Br)c1OC(C)=O`?
RBX1-CUL1 inh: inactive

What do the screens show for `Cc1[nH]n(-c2ccccc2)c(=O)c1C(C[N+](=O)[O-])c1ccc(Br)cc1` (configuration not stated)?
RBX1-CUL1 inh: 69.7

How did CCCCCCCC1=NN2C(=N)/C(=C/c3ccc(-c4ccc(Cl)cc4)o3)C(=O)N=C2S1 do in these assays?
RBX1-CUL1 inh: inactive

Results for O=C1Oc2ccccc2C(=O)C1C(=O)c1ccccc1 (configuration not stated) ?
RBX1-CUL1 inh: inactive

How did Cc1cccc(N=C2NC(=O)/C(=C\c3ccc(OCc4ccccc4)cc3)S2)c1 do in these assays?
RBX1-CUL1 inh: inactive

Results for O=C1NN(c2ccc(Br)cc2)C(=O)/C1=C\c1ccc(-c2ccccc2)o1 ?
RBX1-CUL1 inh: inactive

Results for COCCN(CC1CCCN(C2Cc3ccccc3C2)C1)C1CCOCC1 (configuration not stated) ?
RBX1-CUL1 inh: inactive

How did CCOC(=O)c1cc(-c2ccc([N+](=O)[O-])cc2)n(NC(=O)COc2ccccc2C)c1C do in these assays?
RBX1-CUL1 inh: inactive

Results for O=C(O)COc1ccc(/C=C2\SC(=S)N(c3cccc(Cl)c3)C2=O)cc1 ?
RBX1-CUL1 inh: inactive

Results for CCC(=O)NNc1cc(N2CCCC2)nc(N2CCCC2)n1 ?
RBX1-CUL1 inh: 74.5

Results for C=CCSc1nc2ccccc2c(=O)[nH]1 ?
RBX1-CUL1 inh: inactive

What do the screens show for `Cc1cccc2c(C(=O)O)cc(-c3ccccc3O)nc12`?
RBX1-CUL1 inh: 29

Results for CCOC(=O)c1c(-c2ccc(OC)c(OC)c2)csc1NC(=O)c1ccc(Br)o1 ?
RBX1-CUL1 inh: inactive

Results for O=C1Nc2ccccc2/C1=C/c1ccc(-c2cccc(C(=O)O)c2)o1 ?
RBX1-CUL1 inh: inactive

What do the screens show for `COc1ccccc1CCC(=O)Nc1cnn(CC(=O)NC(C)c2nc(-c3ccccc3)no2)c1` (configuration not stated)?
RBX1-CUL1 inh: inactive

Results for O=C(O)c1ccccc1SC1C(=O)Oc2ccccc2C1=O (configuration not stated) ?
RBX1-CUL1 inh: 46

How did CC(C)c1ccc2[nH]c3c(c2c1)CCC/C3=N\N do in these assays?
RBX1-CUL1 inh: inactive

How did CC(=O)N1CCc2cc(S(=O)(=O)NC(CC(C)C)C(=O)NCCc3cccc(C)c3)ccc21 (configuration not stated) do in these assays?
RBX1-CUL1 inh: 44

What do the screens show for `O=C1/C(=C/c2ccoc2)CCC/C1=C\c1ccoc1`?
RBX1-CUL1 inh: 97

What do the screens show for `COc1cc(OC)c(OC)cc1/C=C1\C(=O)NC(=S)N(c2ccc(F)cc2)C1=O`?
RBX1-CUL1 inh: inactive

What do the screens show for `COc1cc(OC)cc(C(=O)OCCSc2nc(C)c3cc(C)c(C)cc3n2)c1`?
RBX1-CUL1 inh: inactive

Results for COc1ccc2c(c1)SCC(NNC1=Nc3ccc(OC)cc3SC1)=N2 ?
RBX1-CUL1 inh: inactive

Results for O=C(C1CC(Cc2cccc(Cl)c2)=NO1)N1CCN(c2ncc3ccccc3n2)CC1 (configuration not stated) ?
RBX1-CUL1 inh: inactive

What do the screens show for `Cn1nc(C(=O)N2CCN(c3ccc(Cl)cc3)CC2)c2c1-c1ccccc1SC2`?
RBX1-CUL1 inh: inactive

What do the screens show for `COc1ccc2c(c1)C(=O)Cc1ccccc1O2`?
RBX1-CUL1 inh: 67

What do the screens show for `O=C(CSc1nccn1Cc1ccccc1)n1c2c(c3ccccc31)CCCC2`?
RBX1-CUL1 inh: inactive

How did COc1cccc(-c2n[nH]c3c2CN(Cc2cccc(C)n2)CC3)c1 do in these assays?
RBX1-CUL1 inh: inactive

What do the screens show for `O=C1S/C(=C\c2cc(Br)c(O)c(Br)c2)C(=O)N1Cc1ccc(F)cc1`?
RBX1-CUL1 inh: 30.7

Results for COc1cc(/C=C2\SC(=O)N(Cc3ccc(F)cc3)C2=O)ccc1OCc1ccc(C(=O)O)cc1 ?
RBX1-CUL1 inh: inactive

Results for Cc1ccc2[nH]c(O)c(N=NC(=N)N)c2c1 ?
RBX1-CUL1 inh: inactive

How did C=CCOc1c(Br)cc(/C=C2\SC(=O)N(Cc3ccc(F)cc3)C2=O)cc1OCC do in these assays?
RBX1-CUL1 inh: inactive

What do the screens show for `CC1CS/C(=C(/C(=O)/C=C/c2ccc3c(c2)OCO3)C(=O)c2ccccc2)S1` (configuration not stated)?
RBX1-CUL1 inh: inactive
